Bioassay records: PubChem BioAssay, National Center for Advancing Translational Sciences (NCATS)
TRHR agonist – activates the human TRH receptor | P34981 | TRHR cells, calcium flux fluo-8, FDSS agonist mode | activation, % at 2 µM | hit rate 0.18% among 360,000; also: 0% is about no effect
Target sequence (P34981 whole entry, looked up): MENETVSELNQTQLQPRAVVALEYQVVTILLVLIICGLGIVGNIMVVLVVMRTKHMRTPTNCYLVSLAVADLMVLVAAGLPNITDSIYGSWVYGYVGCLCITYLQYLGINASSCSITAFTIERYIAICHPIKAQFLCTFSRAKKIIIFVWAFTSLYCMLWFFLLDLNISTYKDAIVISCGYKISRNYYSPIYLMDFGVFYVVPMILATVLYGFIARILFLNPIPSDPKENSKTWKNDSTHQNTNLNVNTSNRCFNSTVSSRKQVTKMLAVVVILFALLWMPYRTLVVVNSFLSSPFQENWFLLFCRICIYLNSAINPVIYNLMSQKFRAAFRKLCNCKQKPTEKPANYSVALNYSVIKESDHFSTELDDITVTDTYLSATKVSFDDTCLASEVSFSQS
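Fluo-8-loaded TRHR cells; 10 s baseline, compound added, kinetic Ca2+ fluorescence read 1/s, agonist mode.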
D1 ag – human D1 receptor agonism | HEK293 T-REx D1 cells, calcium flux, agonist mode | P21728 | hit rate 1% among 360,000 | activation, % at 2 µM | AID 504660; also: 0% is about no effect
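Agonism was scored from calcium flux recorded over 180 s (1 read/s) after pintool compound addition, following a 10-cycle baseline. Cells were inducible force-coupled HEK293 TREx D1, plated overnight at 30 C and loaded with no-wash calcium dye.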
D1 potentiator – potentiators of human D1 dopamine receptor; HEK293 TREx D1 cells, calcium flux, dopamine EC20 potentiation; hit rate 0.036% among 360,000; AID 504651; P21728; potentiation, % at 10 µM; in the data active = potentiation above about 30%; also: 0% is about no effect
D1 antag – antagonists of human D1 dopamine receptor; AID 504652; activity change, negative = inhibition, % at 10 µM; HEK293 TREx D1 cells, calcium flux, dopamine EC80; hits give low values; hit rate 3.2% among 360,000; in the data active = activity change below about -30%; also: % is scaled to controls: 0 for no effect and ±100 for the full control effect
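Antagonism measured as reduced calcium response to an EC80 dopamine addition following 180 s compound pre-read; cells were inducible HEK293 Trex D1 plated overnight at 30 C, read kinetically at 1 cycle/sec.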
TRHR PAM – TRH receptor (human) allosteric enhancement; P34981; hit rate 0.66% among 360,000; enhancement, % at 2 µM; TRHR cells, fluo-8 calcium fluorescence, EC20 TRH enhancement; in the data active = enhancement above about 30%; also: 0% is about no effect
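Enhancer read-out: after compound pinning and an initial kinetic agonist-mode read, an EC20 of TRH (10 nM final) was injected and fluo-8 calcium signal (Ex 480/Em 530) followed at 1 s/cycle for 100 cycles in TRHR-expressing cells.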
Starred values were filed as active, the others as inactive; x = not tested or not shown. Rows were chosen to be rich in hits. Some 4.7% of all compounds tested hit in one or more screens of this group. Rule as the data show it, unless noted: active = activation above about 30%; inactive = the rest.

SMILES	TRHR agonist	D1 ag	D1 potentiator	D1 antag	TRHR PAM
c1ccc(-c2nnc(OCC3CCCO3)c3ccccc23)cc1 (configuration not stated)	-1	-3	-5	x	2
CCOc1ccc(S(=O)(=O)Nc2cccc(C(=O)N(C)Cc3cccc(OC)c3OC)c2)cc1	-1	7	-6	-32*	2
CC(NC(=O)CCNC(=O)c1ccco1)c1ccccc1 (configuration not stated)	0	0	-6	-42*	-7
CCOc1ccccc1CNC(=O)CCCn1c(=O)c2cccn2c2cccnc21	0	1	-5	8	-7
CC(C)N=C(NS(=O)(=O)c1ccc(Br)cc1)c1ccc(Cl)cc1	0	3	-2	-7	-2
O=C(Nc1ccccc1F)c1ccc2c(Cl)c3c(nc2c1)CCC3	0	0	1	-6	-7
COc1ccccc1NC(=O)NC1(C(=O)N2CCC(C)CC2)CCCCC1	0	-1	6	-23	-9
Cc1c2cnn(CC(=O)NC(C)C)c(=O)c2c(C)n1Cc1cccc(Cl)c1	0	11	-2	-55*	1
CC(OC(=O)c1cc[n+]([O-])cc1)C(=O)NCc1ccccc1 (configuration not stated)	-1	-1	-4	8	4
COc1cccc(NC(=O)Nc2cc(Cl)ccc2C)c1	2	9	-9	-34*	9
COc1ccc(C(=O)NCC(c2ccco2)S(=O)(=O)c2cccs2)cc1 (configuration not stated)	0	0	-3	x	-5
Cc1ccc(S(=O)(=O)Nc2ncnc3ccccc23)cc1	1	1	0	7	31*
COc1ccc(OC)c(NC(=O)c2cccc(NC(=O)c3ccccc3C(=O)O)c2)c1	0	4	-1	-6	11
Cc1ccc(CNC(=O)C2CCC(=O)N(CCc3cccc(F)c3)C2)cc1 (configuration not stated)	-1	2	-11	-43*	-3
COc1ccccc1OCCn1ccnc1	1	1	6	11	-1
O=[N+]([O-])c1ccc(OC/C=C2\Oc3ccc([N+](=O)[O-])cc3C2N2CCOCC2)cc1 (configuration not stated)	0	3	-3	-69*	-6
COc1ccccc1NS(=O)(=O)c1cccc(C(=O)OCc2nc3ccccc3s2)c1	1	8	-1	-18	-2
CCn1c(SCC(=O)N/N=C/C=C\c2ccco2)nc2ccccc21	0	3	-6	-35*	-7
Oc1ccc(Cl)cc1C1C=C(c2ccc3c(c2)OCO3)NC(c2cc(Br)ccc2F)N1 (configuration not stated)	2	31*	-2	-9	-2
CSCc1c(C(=O)Nc2ccc3c(c2)OCO3)oc2ccccc12	0	2	3	3	-9
CCN1CCc2c(OCc3ccccc3)cccc2C1=O	-2	4	0	-38*	-3
COc1ccc(-c2cc(C(=O)Nc3cc(OC)c(OC)c(OC)c3)no2)cc1OC	0	2	-2	-14	39*
Cc1ccc(C(=O)OC2OC(=O)C(Cl)=C2N2CCOCC2)cc1 (configuration not stated)	1	9	-5	-17	30*
O=C(CNc1ccc2c(c1)OCO2)N/N=C\c1cn(Cc2ccc(F)cc2)c2ccccc12	-2	3	-4	-41*	3
Cc1ccc(-n2nc(C(=O)Nc3ccc(F)cc3F)c3c4ccccc4n(C)c3c2=O)cc1	0	0	5	0	4
SMILES	TRHR agonist	D1 ag	D1 potentiator	D1 antag	TRHR PAM
Cc1ccc(/C=N/NC(=O)Cn2cncn2)cc1	1	1	0	3	6
O=C(Nc1cccc(Cl)c1N1CCOCC1)c1cc([N+](=O)[O-])ccc1N1CCOCC1	-2	1	-1	21	8
Cc1cccc(N(C2C=CS(=O)(=O)C2)S(=O)(=O)c2ccccc2)c1 (configuration not stated)	0	0	-5	-60*	-4
Cc1ccc(NC(=O)CCNC(=O)c2ccc(Br)cc2)nc1	-1	0	-6	-19	2
CCc1ccc(NC(=O)CSc2nc(=O)n(Cc3cccnc3)c3c2CCC3)cc1	0	-5	3	x	-1
Cc1cc(C)n(-c2ccc(C(=O)Nc3cccnc3Cl)cc2)n1	0	5	-12	-41*	3
O=C(CSc1ccccc1C(=O)O)NC1CCCCCC1	0	2	-5	-39*	-2
O=C(Nc1ccccc1)c1cc(S(=O)(=O)NCc2ccncc2)ccc1Cl	0	4	-5	-32*	-2
Cc1cccc(Nc2cc(C)c3c(O)cccc3n2)c1C	6	13	-10	-92*	-2
CCCOc1ccc(C(=O)NNC(=S)NC(=O)c2ccccc2)cc1	38*	197*	22	-11	2
COc1ccc(Br)cc1CNC(=O)c1ccc(-n2c(C)cc3c2CCC(C)C3)cc1 (configuration not stated)	-1	-2	1	5	11
Cc1ccc(-c2nc(N)sc2CC(=O)OCC(=O)NCC2CCCO2)cc1 (configuration not stated)	1	0	-7	-42*	1
Cc1ccc(-n2c(SCc3ccccc3)nc3c([nH]c4ccccc43)c2=O)cc1	0	-1	-1	-33*	0
O=S(=O)(c1ccccc1)c1nc(-c2cccs2)oc1N1CCCCC1	0	1	1	3	36*
COc1cc(C(=O)Nc2ccc3nc(SCc4ccc(C)cc4)sc3c2)cc(OC)c1OC	-1	4	-2	-9	1
CCCC(=O)NCc1ccc2c(c1)cc(C)n2C	0	3	-3	-2	8
O=c1c2ccccc2nnn1COc1ccc(Cl)cc1Br	0	0	0	7	27
CC(C)C(NS(=O)(=O)c1cccc(C(F)(F)F)c1)C(=O)N1CCc2ccccc2C1 (configuration not stated)	-1	4	0	-2	-11
CCN(CC)CCNc1nc2ccccc2n1C	0	2	-1	-37*	-1
Fc1ccc(-n2ncc3c(NCCCn4ccnc4)ncnc32)cc1	0	-1	0	-8	-3
CC1=NN(C(=O)c2ccc(Cn3cc([N+](=O)[O-])cn3)cc2)C(O)(C(F)(F)F)C1 (configuration not stated)	3	42*	-7	7	-8
O=C(c1n[nH]c(=O)c2ccccc12)N1CCN(Cc2ccc3c(c2)OCO3)CC1	1	5	-2	19	11
COc1ccc(CNC(=O)CCc2c(C)nn(-c3ccc(N4CCOCC4)nn3)c2C)cc1	-1	0	-8	-1	23
COc1ccc(Cn2c(=S)[nH]c3cc(C(=O)NCc4cccnc4)ccc3c2=O)cc1	1	3	-3	10	1
CCOc1cccc2sc(N(CCCN(C)C)C(=O)Cc3ccccc3)nc12	7	37*	1	-1	1
